Assay results as given in PubChem BioAssay AID1745847 (National Center for Advancing Translational Sciences (NCATS), 2022).
Values joined by “and” are separate entries in the source; they are usually repeats but may differ in a detail not shown here. Identical values can stand only once. Screen size: about 2,100 compounds; about 670 (32%) were called active. About 50% were inconclusive and are not listed. Some of the results follow. Values without a mark were called inactive. The call rests on the fitted dose curve; in most records, active means well fitted inhibition curve with a large enough effect; inconclusive means small, poorly fitted or top-dose-only effect; inactive means no such curve, though single readings can be large or run the other way.

Test: CMV-Luciferase Counterscreen for Inhibitors of ATXN expression; further: nearly all actives have a fitted effect of over 55% in size
Conditions: HEK-293 CMV-luciferase reporter, luminescence, 24 h; series mostly up to 57.5 µM
On the % scale 0 is the no-effect control and ±100 the full control effect; potency means the concentration at half of the fitted maximal effect.

SMILES	activity change, negative = inhibition	Potency
COc1ccc(-c2csc3ncnc(Sc4nnnn4C)c23)cc1		3.98 µM (active)
CCN(CC)CCn1c2ccccc2c2cnc(N)c(C#N)c21	-22.5% [at 11.4 µM]	
CCCCOc1ccccc1NC(=O)Cn1c(-c2nonc2N)nc2ccccc21		inactive
O=[N+]([O-])c1ccc(O)c2ncccc12		7.08 µM (active)
Cc1ccc(Cl)cc1N1CCN(C(=O)CCS(=O)(=O)c2ccc3c(c2)NC(=O)CO3)CC1		14.1 µM (active)
O=C(N/N=C/c1cc(Cl)ccc1O)c1cccnc1		0.631 µM (active)
Cc1cccc(OCCSc2nc3ncnc(N)c3[nH]2)c1		inactive
O=C(CCSc1nc2ccccc2s1)N/N=C/c1c(O)ccc2ccccc12		7.94 µM (active)
CCC1(c2ccccc2)ON(c2c(Br)cccc2Br)C1=O (centres undefined)		17.8 µM (active)
Cc1ccc2nc(NC(=O)/C=C/c3ccc4c(c3)OCO4)sc2c1		inactive
Cn1nnnc1Sc1ncnc2scc(-c3ccsc3)c12		11.2 µM (active)
COC(=O)C(Cc1ccc(O)cc1)NC(=O)C(C)Oc1ccccc1 (centres undefined)		inactive
COc1ccc(N=Cc2cc3c(cc2O)OC(N)=C(C#N)C3c2ccccc2)cc1 (centres undefined)	-22.6% [at 11.4 µM]	
O=C(NCCc1cn2ccccc2n1)c1cc(COc2ccc3ncccc3c2)on1		14.1 µM (active)
Cc1ccc(C(=O)N(C)CC(=O)Nc2ccc(Cl)c(C(F)(F)F)c2)cc1S(=O)(=O)N1CCCCC1		25.1 µM (active)
COc1cccc(C=NNC(=O)c2ccncc2)c1O		15.8 µM (active)
CN1OC[C@@H]2CN[C@H](c3ccc(-c4cc5ccccc5o4)cc3)C[C@@H]21		0.0794 µM (active)
S=C(Nc1ccccc1)Nc1ccc(OCc2ccc(Cl)cc2Cl)cc1		3.55 µM (active)
CCC(=O)NC(c1ccco1)c1cc(Br)c2cccnc2c1O (centres undefined)		8.91 µM (active)
CCC(=O)OC1(C(C)=O)CCC2C3CCC4=CC(=O)CCC4(C)C3CCC21C (centres undefined)		inactive
CC(C)(C)c1ccc(Oc2ccc(N)cn2)cc1		3.98 µM (active)
Oc1c(CN2CCOCC2)cc(COCc2ccccc2)c2cccnc12		3.55 µM (active)
C=CCc1cccc(/C=N/NC(=O)C(C)Nc2ccc(C)cc2)c1O (centres undefined)		10 µM (active)

SMILES	activity change, negative = inhibition	Potency
Cn1c(SCC(=O)N/N=C/c2ccc([N+](=O)[O-])s2)nnc1-c1ccccc1		22.4 µM (active)
CC(=O)NC(c1ccco1)c1ccc2cccnc2c1O (centres undefined)		1.58 µM (active)
COc1ccc(C(=O)/C=C/c2cccc(OCc3ccccc3)c2)cc1CSCC(=O)O	-3.73% [at 11.4 µM]	
Cc1nc(SC2CC(=O)N(c3ccccc3)C2=O)n[nH]1 (centres undefined)		inactive
CC1CCCCC1NC(=O)/C(C#N)=C/C=C/c1ccccc1[N+](=O)[O-] (centres undefined)		3.55 µM (active)
FC(F)(F)c1ccc(N2CCN(c3cc(-c4ccccc4)nc4ncnn34)CC2)nc1		1.58 µM (active)
CCC(=O)NC(c1cc(Cl)c2cccnc2c1O)C(C)C (centres undefined)		3.98 µM (active)
CCc1cc[n+](C2=C([O-])c3ccccc3C(=O)/C2=N\S(=O)(=O)c2cccs2)cc1		20 µM (active)
Cc1onc(-c2c(Cl)cccc2Cl)c1C(=O)N/N=C(\N)COc1ccc(Cl)cc1		3.55 µM (active)
COc1ccc(C(=O)NC(=S)NNC(=O)c2c(-c3ccccc3)noc2C)cc1OC		10 µM (active)
O=C(Cn1c(=O)n(CC(=O)NCc2ccccc2)c2ccccc21)NCc1ccccc1		inactive
Cc1cc(C)cc(NS(=O)(=O)c2ccc3c(c2)c(=O)n(C)c(=O)n3C)c1		11.2 µM (active)
CCN1CCS/C1=C\C=C\C1=[N+](CC)CCS1		3.98 µM (active)
O=C(CSc1ccc2ccccc2c1)Nc1nc2ccccc2[nH]1	78.8% [at 11.4 µM]	
Cc1ccc2c(c1)-c1c(cnn1CC(=O)N1CCCN(Cc3ccccc3F)C1)CO2	-25.8% [at 11.4 µM]	
COc1ccc(-n2c(-c3ccc(Cl)cc3)c[n+]3c2CCCCC3)cc1		12.6 µM (active)
C=CCOc1ccc(CNc2ccc3[nH]c(=O)[nH]c3c2)cc1OC		inactive
O=C(CNC(=O)c1cccc(F)c1)N/N=C/c1cc(Br)ccc1OC(=O)/C=C/c1ccco1		4.47 µM (active)
COc1cccc(/C=N/NC(=O)CSCC(=O)Nc2ccccc2)c1O		1.26 µM (active)
COc1cc(C)c(C(=O)CC(=O)c2c(C)cc(OC)cc2C)c(C)c1	-13.8% [at 11.4 µM]	
Oc1c(C(Nc2ccccn2)c2ccccn2)ccc2cccnc12 (centres undefined)		2.82 µM (active)
O=C(Nc1nccs1)c1cccc(N2C(=O)c3cccc4c([N+](=O)[O-])ccc(c34)C2=O)c1		inactive
O=C(Nc1ccc(F)cc1)Nc1cc(OCC(F)(F)F)cc(OCC(F)(F)F)c1		3.98 µM (active)

SMILES	activity change, negative = inhibition	Potency
CC(=O)NC(c1ccc(C(C)C)cc1)c1ccc2cccnc2c1O (centres undefined)		1.26 µM (active)
Cc1cccc(OCCCC(=O)Nc2nccs2)c1	249% [at 11.4 µM]	
CCc1ccc(-c2nc(CS(=O)CC(=O)NCc3ccco3)c(C)o2)cc1 (centres undefined)		0.501 µM (active)
NS(=O)(=O)c1ccc(CCNC(=O)c2cc(-c3ccccn3)nc3ccc(Br)cc23)cc1		inactive
O=C(Nc1cccc(C(F)(F)F)c1)N1CCC(c2nc(-c3ccc(F)cc3)no2)CC1		11.2 µM (active)
O=c1c2ccccc2sc2nc(CCl)nn12	-24% [at 11.4 µM]	
Cc1cccc2c1-c1sc(C(=O)Nc3ccccc3N3CCN(C)CC3)cc1CO2		22.4 µM (active)
Cc1ccc(/C=C2\SC(=S)N(CCCC(=O)NC3CCCC3)C2=O)cc1		2.51 µM (active)
O=C(CCc1ccccc1)N/N=C/c1cc(Br)ccc1O		0.891 µM (active)
O=C(N/N=C/c1ccccc1O)c1cccc(C(F)(F)F)c1		0.501 µM (active)
O=C(Nc1nc(-c2ccccn2)cs1)c1ccccc1-n1cnnn1		3.55 µM (active)
Cc1c(N/N=C(\C#N)C(=O)c2ccccc2)c(=O)n(-c2ccccc2)n1C		3.98 µM (active)
CN(C)c1ccccc1-c1cc(NC=O)c2ncc(-c3cccc(C(F)(F)F)c3)n2c1	-12.7% [at 11.4 µM]	
CN(C)CCC(c1ccc(Br)cc1)c1ccccn1 (centres undefined)		inactive
COc1cccc(/C=N/NC(=O)c2cc(-c3ccccn3)nc3ccccc23)c1O		2.82 µM (active)
Cc1ccc(C(NC(=O)C2CCN(Cc3ccc(Cl)c(Cl)c3)CC2)c2ccccn2)cc1 (centres undefined)		28.2 µM (active)
Cc1cc(C(=O)N/N=C/c2cc(Br)cc([N+](=O)[O-])c2O)c2ccccc2n1		3.55 µM (active)
CC(=NNC(=O)c1ccncc1)c1ccc(O)cc1O		11.2 µM (active)
CN(C)CCNC(=O)c1cccc(-c2cnc3c(NC=O)cc(/C=C/c4ccccc4)cn23)c1		inactive
Cc1nc2ccc(NC(=O)c3ccc(S(=O)(=O)N(C)c4ccccc4)cc3)cc2s1		3.98 µM (active)
COc1cc2cc(C(=O)NC(C)c3cccc4ccccc34)c(N)nc2cc1OC (centres undefined)	-29.5% [at 11.4 µM]	
COc1ccc(NS(=O)(=O)c2ccc(C(=O)Nc3c(C)n(C)n(-c4ccccc4)c3=O)cc2)cc1	0.165% [at 11.4 µM]	
Cc1ccc(C(=O)NNC(=O)CCCN2C(=O)/C(=C/c3ccccc3Cl)SC2=S)cc1		11.2 µM (active)

SMILES	activity change, negative = inhibition	Potency
COc1ccc(C(=O)NCC(=O)N/N=C/c2ccc([N+](=O)[O-])s2)cc1OC		12.6 µM (active)
CCc1nc2ccccc2c(C(=O)OCC(=O)Nc2cccc(S(=O)(=O)NC3=NCCCCC3)c2)c1C		14.1 µM (active)
COc1cc(C(=O)Oc2cccc(Nc3ncnc4ccccc34)c2)cc(OC)c1OC		3.98 µM (active)
COc1ccc(NC(=S)N(CCCN2CCOCC2)Cc2cn(C)c3ccccc23)cc1		inactive
CCn1c2ccccc2c2cc(/C=N/NC(=O)c3ccncc3)ccc21		2.82 µM (active)
CC(C)CC(NC(=O)c1ccc(Cl)cc1)C(=O)OCC(=O)c1ccc2c(c1)NC(=O)CO2 (centres undefined)		22.4 µM (active)
O=S(=O)(Cc1cc(NCc2ccccc2)nc(-c2ccccn2)n1)c1ccccc1		inactive
CN1CCC(N(C)C(=O)c2ccc(Cl)c(S(=O)(=O)N3CCc4ccccc43)c2)CC1		inactive
CC1(C(=O)Nc2cnc3ccccc3c2)CCN1C(=O)c1ccccc1CCc1ccccc1 (centres undefined)		28.2 µM (active)
O=C(/C=C/c1ccc(Cl)cc1)Nc1ccc(CN2CCOCC2)cc1		3.16 µM (active)
CC1CCCCN1S(=O)(=O)c1ccc(C(=O)Nc2nnc(-c3ccncc3)o2)cc1 (centres undefined)		8.91 µM (active)
CC(C)(C)c1ccc(C(=O)N2CCCCCC2=O)cc1		5.01 µM (active)
COc1ccc(C)cc1Nc1nc(N)c2cc(OC)c(OC)cc2n1	-12.3% [at 11.4 µM]	
Cc1ccc(C)c(S(=O)(=O)N2CCN(c3ncnc4sccc34)CC2)c1		1.41 µM (active)
O=C(Nc1ccc(Br)cc1)c1cccc(OC(=S)N2CCOCC2)c1		2 µM (active)
C[n+]1c2cc(N)ccc2cc2ccc(N)cc21		8.91 µM (active) and 3.55 µM (active)
CN(Cc1ccccc1)C1=CC(=[N+]2CCCC2)CC(C)(C)C1		0.447 µM (active)
CN(CC(=O)NCc1ccc(F)cc1)CC(=O)Nc1ccc(Cl)c(C(F)(F)F)c1		17.8 µM (active)
COC(=O)c1c(NC(=O)/C=C/C(=O)O)sc(C)c1-c1ccc(C(C)C)cc1		14.1 µM (active)
Cc1c(Cl)c([N+](=O)[O-])nn1Cc1ccc(C(=O)N/N=C\c2cc(Cl)ccc2O)o1		0.631 µM (active)
